High-throughput results: PubChem BioAssay, National Center for Advancing Translational Sciences (NCATS)
HPGD inh – inhibitors of human 15-hydroxyprostaglandin dehydrogenase (HPGD); P15428; purified HPGD, NADH fluorescence kinetic, PGE2 substrate; Potency, µM, inactives show at the top dose activity change, negative = inhibition, hits mostly inhibitors; 4.3% of 150,000 active; AID 894
Target sequence (P15428 whole entry, looked up): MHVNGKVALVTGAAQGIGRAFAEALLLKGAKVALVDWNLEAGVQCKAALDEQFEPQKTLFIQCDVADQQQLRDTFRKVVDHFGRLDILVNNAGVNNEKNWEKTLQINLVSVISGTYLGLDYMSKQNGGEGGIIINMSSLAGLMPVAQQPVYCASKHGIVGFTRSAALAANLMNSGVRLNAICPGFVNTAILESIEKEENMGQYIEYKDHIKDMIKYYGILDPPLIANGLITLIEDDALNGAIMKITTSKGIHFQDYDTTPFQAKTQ
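NADH formation kinetics: reaction with 30 uM PGE2 and 1 mM NAD+ (final), 20 nM enzyme, Tris-HCl pH 8 with Tween 20, after 15 min compound preincubation at room temperature. Fluorescence change, last versus first of five reads.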
Lamin A splicing – changes lamin A minigene splicing in HeLa cells; HeLa LMNA splicing GFP/RFP minigene ratio, 48 h; Potency, µM (doses to about 46.1 µM), for inactives: at the top dose ratio change, negative = inhibition, usual class: inhibitors; 0.01% of 200,000 active; active = well fitted inhibition curve with a large enough effect in the signal ratio, with a control signal flat, not every such curve was filed as active; inconclusive = small, poorly fitted or top-dose-only effect, or effect the other way, or a change in a side signal; the % refers to the signal ratio
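Read-out is the ratio of GFP to DsRed2 object intensity, acquired by 488 nm laser-scanning cytometry on HeLa lamin A-EGFP minigene reporter cells. Compound incubation 48 hrs at 37 °C in Opti-MEM with 2% FBS; DMSO 0.5% final.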
IMPase Li cell – cell-permeable IMPase inhibitors with lithium potentiation; CHO-M1 cells, IP1 TR-FRET (IP-One), carbachol + lithium; Potency, µM (doses to about 59.4 µM), inactives show at the highest dose activity, negative = IMPase inhibition, most hits filed as inhibitors; 0.35% of 210,000 active; active = well fitted curve in the direction sought with a large enough effect; inconclusive = small, poorly fitted or top-dose-only effect, or another doubt; inactive = no such curve, though single readings can be large; an effect the other way counts as inactive or inconclusive;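 note: IP1 builds up when IMPase is blocked and the TR-FRET signal falls; plate controls were basal vehicle for no effect and high inhibitor control for full effect; nearly all actives have a fitted effect of over 50% in size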
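Concentration–response in CHO-M1 cells, lithium-potentiated; 30 min at 37C. IP1 detected by competitive TR-FRET after 10 min lysis at RT. Hill-fitted AC50.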
ALDH1A1 inh – blocks purified human ALDH1A1 activity; Purified ALDH1A1, NADH fluorescence, propionaldehyde substrate; Potency, µM (doses to about 75.3 µM), for inactives: at the highest dose activity, negative = inhibition, usual class: inhibitors; P00352; AID 1030; 7.3% of 220,000 active;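 note: plate controls were no enzyme wells and a reference inhibitor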
Target sequence (P00352 whole entry, looked up): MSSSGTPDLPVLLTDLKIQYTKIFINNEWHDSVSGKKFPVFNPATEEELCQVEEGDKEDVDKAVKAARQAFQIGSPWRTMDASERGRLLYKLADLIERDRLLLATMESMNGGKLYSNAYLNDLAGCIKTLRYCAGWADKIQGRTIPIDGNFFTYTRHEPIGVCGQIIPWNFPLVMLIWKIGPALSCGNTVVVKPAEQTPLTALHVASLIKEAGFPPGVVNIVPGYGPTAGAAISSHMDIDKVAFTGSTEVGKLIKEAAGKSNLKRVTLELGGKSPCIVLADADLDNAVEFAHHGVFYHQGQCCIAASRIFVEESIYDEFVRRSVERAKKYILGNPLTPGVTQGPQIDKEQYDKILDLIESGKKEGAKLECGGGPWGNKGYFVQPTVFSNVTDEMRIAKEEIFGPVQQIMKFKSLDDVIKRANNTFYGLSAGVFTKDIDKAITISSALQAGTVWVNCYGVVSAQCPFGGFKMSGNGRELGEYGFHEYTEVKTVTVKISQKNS
Luc counter – counter-screen: inhibitors of Kinase-Glo firefly luciferase; Q27757; Kinase-Glo luciferase, ATP luminescence, 8 min; Potency, µM (highest dose often 38.3 µM), inactives show top-dose activity change, negative = inhibition, actives largely listed as inhibitors; 0.28% of 200,000 active; active = well fitted curve in the direction sought with a large enough effect; inconclusive = small, poorly fitted or top-dose-only effect, or another doubt; inactive = no such curve, though single readings can be large; an effect the other way counts as inactive or inconclusive; note: nearly all actives have a fitted effect of over 60% in size
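Kinase-Glo luciferase light output from ATP and luciferin was measured with 10 uM ATP, within the enzyme's linear range. Buffer: 50 mM imidazole pH 7.2, 50 mM KCl, 7 mM MgCl2, 0.01% Tween 20, 0.05% BSA; luminescence read after 8 min at ambient temperature.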
Starred values were filed as active, the others as inactive; u = inconclusive; x = not tested or not shown; [ ] = another dose, or the depositor's remark. This is a sample that favours compounds with a hit; in the whole collection about 9% have one here. Unless noted, calls come from the whole dose curve; as a rule, active = well fitted inhibition curve with a large enough effect (not every such curve was filed as active); inconclusive = small, poorly fitted or top-dose-only effect, or another doubt; inactive = no such curve, though single readings can be large or run the other way. Unless noted, % is set by controls: 0 for no effect and ±100 for the full control effect; potency is the fitted concentration of half-maximal effect.

SMILES	HPGD inh	Lamin A splicing	IMPase Li cell	ALDH1A1 inh	Luc counter
CCc1ccccc1NC(=O)Cn1c(=O)oc2ccccc21	x	-5.6%[46 µM]	x	x	x
CCCCN(Cc1ccccc1)C(=O)C1CCCN(S(=O)(=O)c2cnc[nH]2)C1 (centres undefined)	-5.9%	0.0%	-0.6%[38.3 µM]	14.1µM*	1.3%
COc1ccc(C(=O)/C=C2\NCC3c4ccccc4CCN3C2=O)cc1 (centres undefined)	28.2µM*	8.2%	-2.6%[38.3 µM]	7.94µM*	0.7%
O=C1NC2(CCC3(CC2)OCCO3)NN1c1ccc(Cl)cc1	x	9.1%[46 µM]	-1.1%	u	1.0%
COc1ccccc1OCCn1c(=O)oc2ccc(C)cc21	x	x	9.8%	1.4%	1.9%
COCCCNC(=O)C1CCN(C(=O)c2cc3sccc3n2Cc2ccc(F)cc2)CC1	-0.6%	-4.1%	25.1%[38.3 µM]	10µM*	-3.6%
Cc1cc(C)c(C(=O)COC(=O)c2cccc(S(=O)(=O)NCc3ccccc3)c2)cc1C	-22.6%	-16.8%	12.3%	7.3%	0.2%
O=C(/C(=C(\O)c1ccccc1)c1ncc[nH]1)c1ccccc1	x	x	2.0%	-5.3%	1.1%
CC1CCN(c2c(NCc3ccc(C(=O)N4CCN(C5CCCCC5)CC4)cc3)c(=O)c2=O)CC1	u	3.5%	2.4%	1.9%	-0.9%
COc1ccccc1-c1cc(-c2cc(Cl)ccc2O)n[nH]1	-19.3%	-4.7%	-17.5%[38.3 µM]	u	-3.2%
Cc1ccccc1CSc1nnc2[nH]c(=O)cc(C)n12	x	9.2%[46 µM]	x	x	x
CCOC(=O)c1c(C)c(C(=O)NCC2CCCO2)c(C)n1CC (centres undefined)	22.4µM*	20.4%	23.7%[38.3 µM]	u	-1.7%
Cc1ccc(-n2c(C)cc(C3=NNC(=NC4CC4)SC3)c2C)cc1C	u	u	24.0%	18.9µM*	-5.9%
COc1ccc2nc(SCC(=O)Nc3ccc(S(=O)(=O)Nc4onc(C)c4C)cc3)[nH]c2c1	17.8µM*	-5.6%	2.8%	u	7.6%
Cc1cc2cc(C)c(NCCNC(=O)c3cccs3)nc2cc1C	x	x	-13.5%	u	3.5%
CCOCCCNC(=O)COC(=O)/C=C/c1ccc(S(=O)(=O)N2CCc3ccccc32)cc1	x	-9.2%[46 µM]	16.8%	7.94µM*	8.0%
CCOC(=O)c1sc(NC(=O)CSc2n[nH]c(-c3ccncc3)n2)c(C#N)c1C	5.01µM*	u	27.5%[38.3 µM]	35.5µM*	-4.2%
COC(=O)c1ccccc1NC(=O)C1CCCN(S(=O)(=O)c2ccc(OC)cc2)C1 (centres undefined)	-15.1%	u	9.8%	u	1.5%
COc1cccc(Cn2c(Oc3ccccc3)nc3c2c(=O)n(C)c(=O)n3C)c1	-21.7%	-8.1%	25.4%[38.3 µM]	0.251µM*	-1.3%
Cc1noc(C)c1C(=O)N1CCC[C@@]2(CCN(c3ccccn3)C2)C1	-15.8%	x	2.1%	-12.0%	-3.0%
OCCSc1nc(-c2ccccc2)nc2c1CCC2	-7.0%	-8.7%	1.8%	9.1%	-2.7%
COc1ccc2c(c1)CCc1c(C(=O)N3CCOCC3)noc1-2	-24.9%	-13.0%	6.2%	-9.0%	-2.0%
CS(=O)(=O)Cc1cc(Sc2ccccc2)nc(-c2ccncc2)n1	x	-10.4%[9.22 µM]	2.1%	11.2µM*	1.3%
O=S(=O)(Nc1cccc(Cl)c1)c1ccc2oc(=S)[nH]c2c1	x	x	-6.8%	1µM*	3.6%
COc1cc(C(=O)CSc2nncn2C)cc(OC)c1OC	-19.7%	6.7%	-0.2%[38.3 µM]	12.6µM*	3.7%
SMILES	HPGD inh	Lamin A splicing	IMPase Li cell	ALDH1A1 inh	Luc counter
Cc1ccc2nc(SC(C)C(=O)NCc3ccc4c(c3)OCO4)[nH]c2c1 (centres undefined)	x	-10.0%	x	-2.4%	x
O=C(O)/C=C\C(=O)N1Cc2cc3ccccc3nc2C1	-9.8%	x	-0.4%	-9.9%[13.5 µM]	-4.1%[7.66 µM]
CCCN(CC(=O)Nc1ccc(C(C)=O)cc1)CC(=O)Nc1ccccc1C	x	-4.7%[46 µM]	7.8%	14.1µM*	0.1%
COC(=O)c1ccc(C2/C(=C(/O)c3ccc(OC(C)C)cc3)C(=O)C(=O)N2c2cc(C)on2)cc1 (centres undefined)	-16.0%	u	10µM*	1.4%	-2.0%
O=C(O)C(S)[C@@H](S)C(=O)O (some centres undefined)	4.47µM*	x	10.8%	3.55µM*	-4.7%
CCNC(=S)NS(=O)(=O)c1ccc(CC)cc1	u	4.7%	3.6%[38.3 µM]	u	0.7%
COc1ccc(CCNC(=O)CSc2nc3[nH]ncc3c(=O)n2-c2ccccc2Br)cc1OC	x	1.5%[9.22 µM]	-0.8%	22.4µM*	0.0%
CCNc1ncnc2c1nnn2C	x	-6.0%[46 µM]	x	x	x
CCCc1c(C(=O)NNc2ccccc2OC)cnn1-c1ccccc1	x	x	x	7.94µM*	x
Cc1ccc(Cn2nnc3c(=O)[nH]c(C4CCN(C(=O)Cc5cccs5)CC4)nc32)cc1	u	14.6%	3.6%[38.3 µM]	-4.3%	-6.9%
COc1ccc(C=O)cc1COc1ccc(F)cc1F	31.6µM*	-9.3%	53.1%[38.3 µM]	8.91µM*	-0.8%
COc1cc(/C=C2/NC(=O)N(Cc3ccccc3F)C2=O)cc(OC)c1O	x	x	6.0%	10µM*	x
CC1CCCN(c2ncnc3c2cnn3-c2ccc(F)cc2)C1 (centres undefined)	x	-4.8%[46 µM]	x	x	x
CCOC(=O)/C(C#N)=N/Nc1ccc(S(=O)(=O)N2CCc3ccccc32)cc1	-1.5%	u	14.4%	-12.9%	1.5%
Cc1nccn1-c1ccc(C=O)cc1	x	5.7%[46 µM]	1.4%	20µM*	0.2%
NC(N)=NC(N)=Nc1ccccc1 (tested in a mixture with another compound)	-6.3%	x	0.2%	-10.2%[13.5 µM]	0.0%[7.66 µM]
COc1ccc(CCNC(=O)Cn2c(=O)n(-c3ccc(C)c(F)c3)c(=O)c3sccc32)cc1OC	x	10.1%[46 µM]	-8.2%	6.31µM*	-3.0%
COCCn1c(SCC(=O)c2ccccc2)nc2ccccc2c1=O	x	6.5%[46 µM]	31.7%	17.8µM*	-9.1%
CS(=O)(=O)N1CCN(c2ccc(NC(=S)NC(=O)c3ccc4c(c3)OCO4)cc2)CC1	x	u	-0.2%	u	0.4%
CCOC(=O)N1CCc2c(sc3nc(SC(C)C)n(N)c(=O)c23)C1	x	u	x	4.47µM*	x
COc1cccc(-c2cnc(NCc3cc(Cl)ccc3O)n2C)c1	-25.8%	u	0.9%[38.3 µM]	u	11.7%
COc1ccc(NC(=O)N2CCN(c3ccc([N+](=O)[O-])cc3)CC2)cc1	x	7.5%[46 µM]	-4.8%	-8.5%	-1.3%
O=[N+]([O-])c1cc(F)c(N2CCOCC2)cc1N1CCCCC1	-3.9%	12.9%	3.3%[38.3 µM]	14.1µM*	-1.6%
O=C(NCc1ccccc1)C1CCC1	20µM*	7.3%	-4.7%	20.1%	-2.7%
COc1ccccc1OCC(=O)Nc1ccc(S(=O)(=O)N2CCCCCC2)cc1	u	u	3.0%[38.3 µM]	-57.8%	3.3%
